# Reference: PubChem BioAssay (NCI)
# Compounds without any hit were thinned out: in the full panel of roughly 83,000, 20% have a hit.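 Step 1: grow cells in 96-well plates. Step 2: add test compound at a single concentration. Step 3: incubate 48 h. Step 4: record percent growth.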 Unmarked numbers belong to inactive results. Active and inactive are the calls of the source. The calls were made as follows: active = growth percent below 10; inactive = the rest.
# What was measured:
# Experiment in all cases: NCI-60 one-dose screen, 48 h (100 = growth as untreated, 0 = no growth, -100 = all killed)
# Conditions in all cases: 10 µM unless noted
# [1] = system: T-47D breast
# [2] = system: BT-549 breast
# [3] = system: MDA-MB-435 melanoma
# [4] = system: SW-620 colon
# [5] = system: MCF7 breast
# [6] = system: HCT-116 colon
# [7] = system: HCC-2998 colon
# [8] = system: KM12 colon
Compound,growth [1],growth [2],growth [3],growth [4],growth [5],growth [6],growth [7],growth [8]
COc1cc(/C=C2\CN(C)CC3=C2Nc2nc(SC)[nH]c(=O)c2C3c2cc(OC)c(OC)c(OC)c2)cc(OC)c1OC (stereo not given),85.4%,54.9%,2.77% (active),11.7%,33.5%,-46.3% (active),49.9%,
Cc1csc(C#Cc2cncc(O)c2)n1,98.3%,113%,96.8%,113%,97.8%,103%,107%,
Cc1cc(Br)c(C)cc1Br,92.5%,99.9%,99.8%,108%,98.2%,99.1%,115%,
CC(C)OP(=O)(OC(C)C)c1ncc(-c2ccc(C(F)(F)F)cc2)c(NC2CCCCCC2)n1,-13.8% [33.3 µM] (active),-95% [33.3 µM] (active),-75.2% [33.3 µM] (active),-52.7% [33.3 µM] (active),0.217% [33.3 µM] (active),-93.4% [33.3 µM] (active),-87.6% [33.3 µM] (active),
O=C1/C=C/[C@@H](O)[C@@H]2C[C@@H](O)C[C@H]2/C=C/CCC[C@H](CO)O1,32.5%,20.1%,18.5%,10.5%,-2.04% (active),2.08% (active),-22.5% (active),
COC(=O)[C@H](Cc1cn(C)cn1)NC(=O)[C@H](C)NC(=O)Nc1cc(C(F)(F)F)cc(C(F)(F)F)c1,-58.7% [100 µM] (active),-91.6% [100 µM] (active),-86.7% [100 µM] (active),-27.4% [100 µM] (active),-60% [100 µM] (active),-84.2% [100 µM] (active),-88.9% [100 µM] (active),-70.8% [100 µM] (active)
O=C(Nc1ccc(Cl)cc1)Nc1nc2ccc(OC(F)(F)F)cc2o1,41.1%,146%,112%,98.4%,76.6%,85%,140%,68.3%
CCOC(=O)Nc1cc(-c2ccc(C)c(NS(C)(=O)=O)c2)nn2c(C)nnc12,23.3%,49.5%,9.2% (active),30.2%,13%,15.6%,-58% (active),12.2%
CC1C(C)N(C(=O)CCl)c2ccccc2N1C(=O)CCl (stereo not given),-42% (active),-86.4% (active),-20.9% (active),-81.7% (active),-49.4% (active),-93.2% (active),-93.9% (active),-91.7% (active)
COc1ccc2c(=O)c(OC)c(-c3cc(OC)c(OC)c(OC)c3)oc2c1,76.1%,117%,105%,92.2%,88%,87.2%,82.5%,
O=Cc1ncc(-c2ccc(C(F)(F)F)cc2)c(NC2CCCCCC2)n1,-19% [100 µM] (active),-93.4% [100 µM] (active),-88.1% [100 µM] (active),-44.4% [100 µM] (active),-86.3% [100 µM] (active),-94.3% [100 µM] (active),-74.4% [100 µM] (active),
O=C1NC(=O)/C(=C/c2ccc(Cl)cc2Cl)N1,90.9%,104%,116%,102%,95.3%,114%,102%,103%
COc1ccccc1NC(=O)c1sc2nc3c(cc2c1N)C(=O)CCC3,87.3%,63.1%,-31.9% (active),60.2%,59%,75.5%,75.5%,53.4%
C[C@]12CCC(=O)C=C1CCC1C2[C@@H](O)C[C@@]2(C)C1CC[C@]2(O)C(=O)COC(=O)CCC(=O)O (stereo not given in full),114%,100%,96.3%,113%,102%,106%,98%,109%
Cc1c2oc3c(C)ccc(C(=O)OC(C)C4NC(=O)C(C(C)C)N(C)C(=O)CN(C)C(=O)C5CCCN5C(=O)C(C(C)C)NC4=O)c3nc-2c(C(=O)OC(C)C2NC(=O)C(C(C)C)N(C)C(=O)CN(C)C(=O)C3CCCN3C(=O)C(C(C)C)NC2=O)c(N)c1=O (stereo not given),5.74% (active),-38.1% (active),-71.1% (active),3.76% (active),5.55% (active),7.39% (active),-34.4% (active),
N#CC(C#N)C(C#N)C#N,87.9%,89.5%,99.8%,99.1%,95.5%,86.8%,98.4%,102%
